Only some compounds are listed: those with a hit (about 9% of all), similar ones and a draw of the others.
ALOX12 inh – inhibitors of human 12S-lipoxygenase ALOX12. AID 1671190. 580,000 compounds, 1.1% hits. purified 12hLO, xylenol orange hydroperoxide absorbance. Potency, µM (top dose mostly 108 µM), for inactives: at the highest dose activity change, negative = inhibition, most hits filed as inhibitors; also: % is scaled to controls: 0 for no effect and ±100 for the full control effect
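Purified human 12hLO at 150 nM in 25 mM Hepes, 0.01% Triton X-100, pH 7.0, preincubated 15 min at room temperature with compound. Reaction started with 40 uM arachidonic acid, 30 min at room temperature. Hydroperoxide measured by Fe-xylenol orange, 573/405 nm absorbance ratio.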
JMJD2A Tudor – JMJD2A Tudor domain (human) inhibition | O75164 | AlphaScreen JMJD2A-Tudor / H3K4me3 peptide binding | Potency, µM (titrated, usually from 114 µM), inactives show at the top dose activity change, negative = inhibition, hits mostly inhibitors | 390,000 compounds, 4.4% hits | AID 504339; also: % is scaled to controls: 0 for no effect and ±100 for the full control effect; nearly all actives have a fitted effect of over 50% in size
Target sequence (O75164 whole entry, looked up, the tested form may be a part): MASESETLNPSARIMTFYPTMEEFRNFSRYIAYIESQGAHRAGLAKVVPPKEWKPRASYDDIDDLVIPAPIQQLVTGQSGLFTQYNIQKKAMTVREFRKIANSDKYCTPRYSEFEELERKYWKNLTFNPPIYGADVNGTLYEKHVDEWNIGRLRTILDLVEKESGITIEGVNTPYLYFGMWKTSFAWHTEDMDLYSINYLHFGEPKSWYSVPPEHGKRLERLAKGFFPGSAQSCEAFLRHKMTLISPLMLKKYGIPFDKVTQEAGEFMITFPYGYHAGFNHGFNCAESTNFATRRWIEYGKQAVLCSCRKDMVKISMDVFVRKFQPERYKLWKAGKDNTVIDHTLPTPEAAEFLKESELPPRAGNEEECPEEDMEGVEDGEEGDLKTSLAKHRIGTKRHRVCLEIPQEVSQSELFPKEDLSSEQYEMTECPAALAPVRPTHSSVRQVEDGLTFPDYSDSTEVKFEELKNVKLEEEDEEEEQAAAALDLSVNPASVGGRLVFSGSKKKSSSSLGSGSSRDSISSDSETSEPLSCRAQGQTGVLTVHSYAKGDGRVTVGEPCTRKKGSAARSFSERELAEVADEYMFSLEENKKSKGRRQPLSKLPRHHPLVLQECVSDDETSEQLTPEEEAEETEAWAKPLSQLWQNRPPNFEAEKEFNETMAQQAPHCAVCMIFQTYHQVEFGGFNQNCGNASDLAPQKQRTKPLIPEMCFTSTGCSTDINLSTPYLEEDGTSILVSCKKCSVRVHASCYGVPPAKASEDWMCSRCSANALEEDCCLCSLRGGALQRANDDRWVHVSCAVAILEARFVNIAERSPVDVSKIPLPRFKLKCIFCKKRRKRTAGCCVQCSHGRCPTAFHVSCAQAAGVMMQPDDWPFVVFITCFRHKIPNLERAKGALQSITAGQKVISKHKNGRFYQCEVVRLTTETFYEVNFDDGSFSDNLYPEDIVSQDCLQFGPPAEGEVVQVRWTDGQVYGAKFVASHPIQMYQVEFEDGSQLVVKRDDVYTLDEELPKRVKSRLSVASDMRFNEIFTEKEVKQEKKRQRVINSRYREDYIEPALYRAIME
G9a inh – blocks human histone lysine methyltransferase G9a. AID 504332. Q96KQ7. G9a H3K9 monomethylation, AlphaScreen, 2 h. 350,000 compounds, 8.8% hits. Potency, µM (highest dose often 102 µM), inactives show at the highest dose activity, negative = inhibition, hits mostly inhibitors; also: % is scaled to controls: 0 for no effect and ±100 for the full control effect; nearly all actives have a fitted effect of over 75% in size
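AlphaScreen read-out: biotin-H3K9 peptide (500 nM) methylation by 20 nM enzyme with 20 uM SAM, 2 h at room temperature after 15 min compound preincubation; anti-monomethyl H3K9 antibody plus donor/acceptor beads, 10 min dark.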
BAZ2B inh – BAZ2B (human) inhibition; 360,000 compounds, 4.4% hits; Q9UIF8; Potency, µM (titrated, usually from 114 µM), inactives show at the top dose activity change, negative = inhibition, most hits filed as inhibitors; AlphaScreen BAZ2B-H3K14Ac peptide displacement; also: % is scaled to controls: 0 for no effect and ±100 for the full control effect; nearly all actives have a fitted effect of over 60% in size
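AlphaScreen luminescence quantifies BAZ2B engagement of H3K14Ac peptide; the protein and biotinylated peptide are both at 50 nM final, buffer PBS pH 7.4 with 0.01% Tween-20, all steps at room temperature.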
HP1b chromo inh – blocks HP1-beta chromodomain binding to methylated histone tails; AlphaScreen HP1-beta / biotin-H3K9me3 peptide binding; P83916; 390,000 compounds, 0.56% hits; Potency, µM (top dose mostly 114 µM), for inactives: at the top dose activity change, negative = inhibition, hits mostly inhibitors; also: nearly all actives have a fitted effect of over 70% in size
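AlphaScreen: HP1-beta (50 nM) preformed 30 min with biotin-H3(1-18)K9me3 peptide (50 nM) in PBS pH 7.4, 0.01% Tween-20. Compound added for 30 min at RT, then streptavidin donor/nickel chelate acceptor beads (10 ug/mL) for 30 min.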
PLK1 PBD block – inhibitors of human PLK1 polo-box domain binding; P53350; 360,000 compounds, 2.8% hits; Plk1 PBD binding of FITC phosphopeptide, fluorescence polarization; AID 720504; Potency, µM, for the others: max response, negative = inhibition, usual class: inhibitors; also: series mostly up to about 57 µM; % is scaled to controls: 0 for no effect and ±100 for the full control effect; nearly all actives have a fitted effect of over 65% in size
The depositor's hits bear a star; ? = inconclusive; . = not tested or not shown; [ ] = remark or other dose. Calls follow the shape of the dose curve; as a rule, active = well fitted curve in the direction sought with a large enough effect; inconclusive = small, poorly fitted or top-dose-only effect, or another doubt; inactive = no such curve, though single readings can be large; an effect the other way counts as inactive or inconclusive. Potency is read from the fitted curve at half-maximal effect.

SMILES | ALOX12 inh | JMJD2A Tudor | G9a inh | BAZ2B inh | HP1b chromo inh | PLK1 PBD block
CCN1CCN(c2ccc(NC(=O)c3ccc(C#N)cc3F)cc2Cl)CC1 | -14% | -23% | -45%[59 µM] | -15% | 10% | -9%
O=C(CSc1ccccn1)N1CCN(c2ccc(Cl)cc2)CC1 | 0% | -23% | ? | 6% | 11% | 24µM*
Nc1nc(COC(=O)C2CC(=O)N(Cc3ccccc3)C2)nc(Nc2ccccc2)n1 (stereo not given) | 11% | -10% | 4%[12.7 µM] | 48% | 30% | -2%
CC1CCCCN1CC(=O)Nc1ccc(N2CCCCCC2)cc1 (stereo not given) | ? | 1.4µM* | 3.2µM* | 11µM* | 22µM* | -4%
COc1ccc(-n2cnc3cccnc32)cc1 | 36%[176 µM] | . | . | . | . | .
CC(C)(S)[C@@H](N)C(=O)O | ? | 4µM* | ? | 45µM* | -19% | -3%
Cc1ccc(OCCCC(=O)Nc2ccc(Cl)c(S(=O)(=O)N3CCOCC3)c2)cc1 | 369% | 0% | -51%[12.7 µM] | 10% | 45% | 4%
Cc1ccc(C(=O)Nc2ccccc2C(=O)NCc2ccco2)cc1S(=O)(=O)N1CCCCC1 | 0% | ? | 16µM* | -21% | 8% | -9%
CN(C)C=Nc1ccccc1C1C=NNC1=O (stereo not given) | . | . | 40µM* | -35% | . | .
Cn1c(NC(=O)Cc2cccs2)cc(=O)n(C)c1=O | 10%[57.4 µM] | 0% | -17% | 10% | 41% | -3%
O=C(N/N=C/c1cccc(O)c1)N/N=C/c1cccc(O)c1 | -1% | -14% | 43% | -7% | 5% | 5%
CCOC(=O)C(NCCCO)c1ccccc1 (stereo not given) | ? | 2.5µM* | 50µM* | -22% | ? | -8%
COc1ccccc1-c1nnc2n1N=C(c1ccc(O)c(O)c1)CS2 | . | ? | ? | 50µM* | -2% | -10%
CCc1cc(-c2n[nH]c(=S)n2-c2ccccc2C)cs1 | . | 35µM* | 1.8µM* | -7% | 1% | -17%
COc1cc(CN2CCN(S(=O)(=O)c3ccc(C)cc3)CC2)cc(OC)c1O | -24% | . | . | . | . | .
COc1ccc(/C=C2/SC(=S)N(CCCC(=O)Nc3cccc(O)c3)C2=O)cc1 | -22% | ? | ? | ? | ? | -9%
CCOC(=O)C1(Cc2ccccc2)CCN(Cc2cnn(-c3ccccc3)c2)CC1 | -6% | -17% | . | -20% | 26% | -4%
O=C(O)CSc1nnc(CNc2ccccc2Cl)n1-c1ccccc1 | 0% | -12% | -39%[2.33 µM] | ? | 41% | -8%
CCOCCOC(=O)c1nc2ccccc2nc1Nc1cc(C)cc(C)c1 | 7.1µM* | . | . | . | . | .
CC(C)Nc1nc2ccccc2c(=O)[nH]1 | ? | ? | . | 6% | -8% | 21µM*
COc1ccc(C(=O)NCCc2noc(-c3ccccc3)n2)cc1F | -9% | . | . | . | . | .
CN(C)CCCN(C(=O)COc1ccccc1)c1nc2ccc(Cl)cc2s1 | ? | -22% | ? | . | 4% | -7%
Cc1nc2ccc(S(=O)(=O)NC(C(=O)N3CCCC3)C(C)C)cc2s1 (stereo not given) | 5% | ? | 6%[59 µM] | 10% | 6% | 30µM*
Cn1c2[n+](c3ccc(Cl)cc3c1=O)Cc1ccccc1-2 | ? | -15% | 28µM* | -6% | 45% | -2%
COCCn1c(CN2CCN(c3ccc(OC)cc3)CC2)nc2c1c(=O)n(C)c(=O)n2C | -5% | 1% | -13%[59 µM] | . | 23% | -1%
SMILES | ALOX12 inh | JMJD2A Tudor | G9a inh | BAZ2B inh | HP1b chromo inh | PLK1 PBD block
CC1CCCC(C)N1C(=O)c1cc(-c2ccco2)on1 (stereo not given) | -18% | -7% | 50µM* | 0% | 24% | -1%
CN1CCN(CC(=O)Nc2ccc(Oc3ccccc3)cc2)CC1 | -1% | -14% | 13%[12.7 µM] | 7% | 17% | -7%
CC(C)CSc1n[nH]c(=S)s1 | 22µM* | 8.9µM* | 1.8µM* | 50µM* | 28µM* | 7.5µM*
C[C@@H]1CCCCO[C@@H](CN(C)C(=O)Nc2ccccc2)[C@@H](C)CN([C@H](C)CO)C(=O)c2cc(N(C)C)ccc2O1 | -7% | . | . | . | . | -19%
Cc1cccc(C(=O)c2c(N)sc3c2CCCC3)c1 | ? | ? | 32µM* | -36% | -30% | ?
COc1ccc(NC2CC(=O)N(c3ccccc3)C2=O)cc1 (stereo not given) | 22% | -6% | -10% | 9% | 18% | -5%
Cc1cccc(-c2noc([C@@H]3Cc4nc[nH]c4CN3C(=O)NC3CCCCC3)n2)c1 | 13µM* | . | . | . | . | .
COc1ccc(C(=O)N2CCCC(N3CCN(c4ccc(F)cc4)CC3)C2)o1 (stereo not given) | -6% | . | . | . | . | .
COc1cc(NC(C)CCc2ccccc2)cc(OC)c1OC (stereo not given) | ? | 45µM* | . | ? | ? | 3%
COc1cccc(C2CCCN2Cc2cc(=O)oc3cc(OC)ccc23)c1 (stereo not given) | 45µM* | . | . | . | . | .
O=C(c1cccc(NS(=O)(=O)c2ccc(Br)cc2)c1)N1CCN(c2ccccc2O)CC1 | ? | -33% | 50µM* | -28% | 6% | -9%
COc1ccc(OC)c(S(=O)(=O)N2CCC(C(=O)NC(C)c3ccccc3)CC2)c1 (stereo not given) | 0% | 2%[57.1 µM] | -1% | -5% | -17% | -27%
CCCOc1ccc(/C(O)=C2/C(=O)C(=O)N(CCN(C)C)C2c2ccc(O)c(OC)c2)cc1 (stereo not given) | . | -29% | 45µM* | 9% | 50% | -14%
Cc1cc2c(cc1C)CSC(c1c(O)ccc3cc(Br)ccc13)SC2 | 0.79µM* | . | . | . | . | .
O=C(Nc1nnc(-c2ccccc2)s1)c1cccc(S(=O)(=O)N2CCOCC2)c1 | 0% | 79µM* | ? | -4% | 13% | -7%
Cc1nn(CCOc2cccc(Cl)c2)c(C)c1[N+](=O)[O-] | 102% | 21% | 66% | 12% | 45% | -8%
CCOC(=O)c1cc(NCc2ccc(C)cc2)ccc1N1CCOCC1 | -13% | . | . | . | . | .
CC(=O)Nc1ccc(C(=O)OCC(=O)Nc2ccccc2Sc2ccccc2)cc1 | -12% | -24% | 13% | -4% | 28% | -9%
Cc1ccc(S(=O)(=O)N2CCCC(c3nc(-c4ccc(C)o4)no3)C2)cc1 (stereo not given) | ? | -21% | -4%[2.33 µM] | -8% | 0% | -9%
CC1(C)Cc2c(sc(NC(=O)c3ccco3)c2C#N)CO1 | -11% | -14% | -27%[59 µM] | -31% | 34% | -1%
CCOc1ccc(-n2c(-c3ccc(Br)cc3)c[n+]3c2CCCCC3)cc1 | -3% | -14% | 1.1µM* | . | 7% | 1%
O=C(NNc1nc2cc3c(cc2s1)OCO3)c1cccc(F)c1 | 1%[57.4 µM] | -15% | 8.9µM* | -5% | 32% | -2%

From PubChem BioAssay
